# Experimental data: PubChem BioAssay (NCATS)
# Records with an inconclusive call do not appear. Where a call stands in place of a potency, no number is given. Active and inactive are the calls of the source. Calls follow the shape of the dose curve; as a rule, active = well fitted curve in the direction sought with a large enough effect; inconclusive = small, poorly fitted or top-dose-only effect, or another doubt; inactive = no such curve, though single readings can be large or run the other way.
# Assay: Cytometric Cell-Based qHTS for Inhibitors of the mTORC1 Signaling Pathway in MEF (Tsc2-/-, p53-/-) Cells (AID 2660);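 also: Tsc2 and p53 null MEFs carrying empty vector with compound for 24 h; percent of cells above a phospho-rpS6 to PI ratio cutoff in each well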
# Conditions: mTORC1 pathway cytometry; series mostly up to 38.3 µM
# Source text: NIH Molecular Libraries Probe Production Centers Network [MLPCN]
# NIH Chemical Genomics Center [NCGC]
# Assay Submitter (PI): Blenis, John; Hoffman, Greg; Harvard University
# NCGC Assay Overview: The mammalian target of rapamycin (mTOR) is an intracellular serine/threonine kinase Aberrant regulation of mTOR signaling plays a causative role in a number of human diseases, including cancer, benign tumors such as lymphangioleiomyomatosis (LAM) and Tuberous Sclerosis Complex (TSC), and metabolic diseases such as diabetes and obesity. This project aims to identify inhibitors of ribosomal protein S6 (rpS6) phosphorylation. The phosphorylation of rpS6 is a key event downstream of mTOR activation. The assay uses a phospho-specific antibody of phospho-rpS6 to detect inhibitors of mTOR activation. Mutations in the Tsc1 and Tsc2 genes are the underlying genetic lesions responsible for TSC, causing constitutive activation of the mTORC1 pathway and leading to profound effects on cell metabolism. Aberrant metabolism in cancer has recently received significant attention as a target to develop therapeutic agents in the treatment of cancer.1 As Tsc2-/- cells have lost the ability to respond to energy and growth factor deprivation, these cells are unable to properly down regulate cellular biosynthetic processes in response to metabolic stress, and are thus extremely sensitive to glucose deprivation-induced death.2 A central goal of this project is to explore the unique cell survival and metabolic properties of cells with Tsc1 or Tsc2 by screening for compounds that selectively target the Tsc2-/- MEFs by screening both Tsc2-/- and WT MEF cell lines. We hope to better understand these aspects of TSC physiology in order to exploit them for therapeutic benefit.
# NCGC Acumen Assay Protocol Summary:
# For quantitative high throughput analysis of mTORC1 signaling, we developed a cell-based assay for immuno-fluorescence based detection of rpS6 phosphorylation on the Acumen Explorer that will be used a platform for the primary small molecule screen. Mouse embryonic fibroblasts (MEFs) are cultured in 1536-well plates using DMEM + 10% FBS. Twenty-four hrs after plating, test compounds (solubilized in DMSO) are delivered and incubated with the cells for 24 hrs at 37 degree Celsius. Following the incubation, media with compound is aspirated and the cells are fixed in 4% paraformaldehyde (PFA) containing PBS + 0.2% TX-100. Next, PFA is aspirated, cells are washed two times with PBS plus 0.2% TX-100 and the cells are blocked for 1 hr at room temperature (blocking buffer: LiCOR Blocking Buffer plus 0.2% TX-100). This is followed by aspiration and staining with Alexa-488 conjugated-phospho-rpS6 Ser235/236 antibody for 2 hours at room temperature (Cell Signaling Technology # 4803, 1:50 dilution in blocking buffer). Cells are washed two times with PBS plus 0.2% TX-100, and stained with 10 uM propidium iodide (PI) for 20-25 minutes for cell number measurement (1:500 dilution of Hoescht staining is also added for IN Cell imaging). The plates are scanned on the Acumen Explorer laser scanning instrument (TTP Labtech) using the 488nm laser for simultaneous excitation of the Alexa-488 and PI. The fluorescence emission from the Alexa-488 conjugated rpS6 phospho-235/236 antibody staining is selected using a […] band pass filter. Fluorescence emission from the PI stain is selected using a 575-640 nm band pass filter. The normalized phospho-S6 staining is calculated as the ratio of the integrated Alexa 488 intensity divided by the integrated PI intensity for the single concentration rapamycin control (7.5 nM) and DMSO columns. […] Inhibition of the pathway is defined based on the normalized phospho-S6 intensity in rapamycin treated cells. […]
row,Compound,Potency
1,CCN(CCCl)Cc1ccccc1Br,inactive
2,CCCC[N+]1(C)C2CC(OC(=O)[C@H](CO)c3ccccc3)CC1C1OC12 (stereo not given in full),inactive
3,COc1cc(CC(C)N)c(OC)cc1I (stereo not given),inactive
4,C=CCN1CCc2cccc3c2[C@H]1Cc1ccc(O)c(O)c1-3,inactive
5,NCCc1c[nH]c2ccc(C(N)=O)cc12,inactive
6,C[C@@H]1O[C@@H](O[C@H]2C[C@@H](O)[C@]3(CO)[C@@H]4C(CC[C@]3(O)C2)[C@@]2(O)CC[C@H]([C@@H]3COC(=O)C3)[C@@]2(C)C[C@H]4O)[C@H](O)[C@H](O)[C@H]1O (stereo not given in full),inactive
7,CCCN(CCC)[C@@H]1CCc2cccc(O)c2C1,inactive
8,COc1ccc2c(c1O)-c1cccc3c1[C@@H](C2)N(C)CC3,inactive
9,CC12NC(Cc3ccccc31)c1ccccc12 (stereo not given),inactive
10,Oc1ccc2c3c1O[C@H]1c4oc5ccccc5c4C[C@@]4(O)C(C2)N(CC2CC2)CCC314 (stereo not given in full),inactive
11,O=S1(=O)N(CCN2CC=C(c3c[nH]c4cc(F)ccc34)CC2)c2cccc3c2N1CCC3,inactive
12,CC(N)c1cccc(Cl)c1Cl (stereo not given),inactive
13,CCCN1CCc2cccc3c2[C@H]1Cc1ccc(O)c(O)c1-3,inactive
14,COc1ccc2c(c1)c(CCN1CCOCC1)c(C)n2C(=O)c1cccc(Cl)c1Cl,inactive
15,C[N+]1(C)CCOC(O)(c2ccc(-c3ccc(C4(O)C[N+](C)(C)CCO4)cc3)cc2)C1 (stereo not given),inactive
16,CCCN(CCC)C1Cc2cc(OC)c(OC)cc2C1,inactive
17,N=C(N)c1ccc(CS(=O)(=O)F)cc1,inactive
18,CC(C)[C@@]1(NC(=O)[C@@H]2C[C@@H]3c4cccc5[nH]cc(c45)C[C@H]3N(C)C2)O[C@@]2(O)[C@@H]3CCCN3C(=O)[C@H](Cc3ccccc3)N2C1=O,inactive
19,CO[C@H]1CC=C2CCN3CCC4=C(CC(=O)OC4)[C@]23C1,inactive
20,CCCN1CCC[C@@H](c2cccc(O)c2)C1,inactive

row,Compound,Potency
1,CCCn1c(C)c(C(=O)c2ccc3ccccc3c2)c2ccccc21,inactive
2,CC(C)(C)c1o[nH]c(=O)c1CC(N)C(=O)O (stereo not given),inactive
3,CCCn1c(=O)c2[nH]c(C3CCCC3)nc2n(CCCOC(=O)c2ccc(S(=O)(=O)F)cc2)c1=O,inactive
4,Cc1o[nH]c(=O)c1CC(N)C(=O)O (stereo not given),inactive
5,CN(C(=O)Cc1ccc(Cl)c(Cl)c1)C(CN1CCCC1)c1cccc(OCC(=O)O)c1 (stereo not given),inactive
6,C[N+](C)(C)CC#CCOC(=O)Nc1cccc(Cl)c1,inactive
7,CCCN(CCC)[C@H]1CCc2c(F)ccc(O)c2C1,inactive
8,Cc1sc2ccccc2c1CC1=NCCN1,inactive
9,N#C/C(=C/c1ccc(O)c(O)c1)C(N)=S,inactive
10,C[N+]1(C)C2CCC1CC(OC(=O)c1c[nH]c3ccccc13)C2 (stereo not given),inactive
11,COc1ccc2[nH]c3c(c2c1)CCNC3,inactive
12,C[Se]C[C@H](N)C(=O)O,inactive
13,CCCN(CCC)CCc1c[nH]c2ccc(C(N)=O)cc12,inactive
14,COc1ccc2c(c1)C13CCCCC1C(C2)N(C)CC3 (stereo not given),inactive
15,Clc1cc(I)cc(Cl)c1NC1=NCCN1,inactive
16,O=C1C=CC(=O)C=C1,inactive
17,CP(=O)(O)C1=CCNCC1,inactive
18,C=CCN1CCC23c4c5ccc(O)c4O[C@H]2C(=O)CC[C@@]3(O)C1C5 (stereo not given in full),inactive
19,C=CCN1CC[C@]23c4c5ccc(O)c4O[C@H]2/C(=N/NC(=O)c2ccccc2)CC[C@@]3(O)[C@H]1C5,inactive
20,NCC(O)c1cc(O)c(O)cc1F (stereo not given),inactive
